# According to PubChem BioAssay (Tox21):
# Records with an inconclusive call do not appear. A call without a number means that no potency is given here. The source made the active and inactive calls. Calls follow the shape of the dose curve; as a rule, active = well fitted cell-killing curve with a large enough effect in the repeat runs (not every such curve was filed as active); inconclusive = weak or mixed curves, or effect the other way; inactive = no such curve, though single readings can be large or run the other way.
# Experiment: qHTS assay to identify small molecule antagonists of the estrogen related receptor signaling pathway with the pleiotropic PPARgamma coactivator (PGC) from Tox21 10K library - cell viability counter screen (AID 1224840); also: nearly all actives have a fitted effect of over 40% in size
# Details: PGC/ERR reporter cells viability, CellTiter-Fluor, 17.5 h; series mostly up to 92.4 µM
# Procedure, shortened: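 Fluorescence read-out of CellTiter-Fluor viability reagent, added after cells had been exposed to compound in DMSO for 17.5 h at 37 C; 30 min development at 37 C/5% CO2. Cells: PGC/ERR line, 2,000/well.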
# Potency is read from the fitted curve at half-maximal effect.
row,SMILES,Potency
1,O=C1CN=C(c2ccccc2)c2cc(Cl)ccc2N1CC1CC1,inactive
2,Nc1ccc([N+](=O)[O-])cc1[N+](=O)[O-],inactive
3,CC[C@H]1C[C@H]2[C@@H]3CCC4=CC(=O)CC[C@@H]4[C@H]3CC[C@]2(C)[C@H]1O,inactive
4,CO/C=C(/C(=O)OC)c1ccccc1COc1cccc(C(F)(F)F)n1,inactive
5,COC(=O)C(C)N(C(=O)Cc1ccccc1)c1c(C)cccc1C (stereo not given),inactive
6,O=C(CBr)c1ccccc1,inactive
7,O=C(O)C1(c2ccc3c(c2)OC[C@H](Cc2ccc(-c4ccccc4)cc2)[C@H]3O)CCCC1,inactive
8,C(=NC1CCCCC1)=NC1CCCCC1,38.8 µM (active)
9,Clc1ccc(C(OCCN2CCCCC2)c2ccccc2)cc1 (stereo not given),inactive
10,CCCN(CCC)c1c([N+](=O)[O-])cc(S(C)(=O)=O)cc1[N+](=O)[O-],inactive
11,CN1C[C@H](CNC(=O)OCc2ccccc2)C[C@@H]2c3cccc4c3c(cn4C)C[C@H]21,inactive
12,O=C1C(=O)c2cccc3cccc1c23,inactive
13,CC(C)(C)C(O)C(Oc1ccc(Cl)cc1)n1cncn1 (stereo not given),inactive
14,CCO[C@H]1O[C@@H]2OC3(C)CC[C@H]4[C@H](C)CC[C@@H]([C@H]1C)[C@@]24OO3,inactive
15,NS(=O)(=O)C(F)(F)C(F)(F)C(F)(F)C(F)(F)C(F)(F)C(F)(F)C(F)(F)C(F)(F)F,inactive
